Experiment [1] is described as follows: optical density shifts of acrAB sulA E. coli – strain DRC41, OD650, 48 h, E. coli filamentation inducer project, primary screen (AID 1152).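 Also: E. coli MC1000 strain DRC41 lacking acrAB efflux pump and sulA.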 The following applies: higher = more signal, called active from +8 up or from −8 down.
The nature of experiment [2]: probe aLefty1 binding on compound microarray – biochemical, small-molecule microarray, 635/667 nm fluorescence, primary screen (AID 1153).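 Also: score merges spot fluorescence with signal-to-noise ratio from the scanned slide images.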 To be noted: higher = more signal.
Experiment [3] can be described thus: plasmodial surface anion channel blockers, osmotic lysis – cell-based, P. falciparum Indochina, OD700, 1 h, primary screen (AID 1154). To be noted: P. falciparum Indochina infected RBC osmotic lysis, higher = more signal, called active from +8 up or from −8 down.
Experiment [4] is described as follows: plasmodial surface anion channel blockers, osmotic lysis – cell-based, P. falciparum Indochina, OD700, 2 h, primary screen (AID 1155).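 Also: lysis reports solute entry through the parasite surface anion channel PSAC.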 The following applies: P. falciparum Indochina infected erythrocytes, higher = more signal, called active from +8 up or from −8 down.
Experiment [5] is described as follows: changes in parasitized red cell lysis, either direction – P. falciparum Indochina, OD700, 3 h, PSAC antagonist project, primary screen (AID 1156). To be noted: P. falciparum-infected erythrocytes, osmotic lysis, higher = more signal, called active from +8 up or from −8 down.
Experiment [6] can be described thus: plasmodial surface anion channel blockers, osmotic lysis – cell-based, P. falciparum Indochina, OD700, 18 h, primary screen (AID 1157). The following applies: P. falciparum Indochina infected erythrocytes, osmotic lysis OD700, 18 h; higher = more signal, called active from +8 up or from −8 down.
Experiment [7] can be described thus: S6 kinase pathway phospho-S6 level changes – cell-based, A549, cytoblot, luminescence, serum-stimulated, primary screen (AID 1158).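 Also: serum-stimulated A549 lung adenocarcinoma cells; signal is phosphorylated S6 detected by cytoblot immunostaining with HRP secondary.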 To be noted: 5 h, higher = more signal.
Experiment [8] has as its target NADPH oxidase 2 (Homo sapiens) (UniProt P04839). The experiment in a line: compounds shifting NOX2 Amplex Red fluorescence – cell-based, HEK293-NOX2, PMA-stimulated, NOX inhibitor project, primary screen (AID 1159). Also: test concentration not given here. To be noted: 45 min, higher = more signal, called active from +8 up or from −8 down.
Experiment [9] has as its target NADPH oxidase 4 (Homo sapiens) (UniProt Q9NPH5). The experiment in a line: compounds shifting NOX4 Amplex Red fluorescence – cell-based, HEK293-NOX4, tetracycline-induced, NOX inhibitor project, primary screen (AID 1160). To be noted: HEK293-NOX4, Amplex Red H2O2 fluorescence, 45 min; higher = more signal, called active from +8 up or from −8 down.
In experiment [10] the target is NADPH oxidase 5 (Homo sapiens) (UniProt Q96PH1). The experiment in a line: compounds shifting NOX5 Amplex Red fluorescence – cell-based, HEK293-NOX5, NOX inhibitor project, primary screen (AID 1161). To be noted: HEK293-NOX5, ionomycin, 45 min, higher = more signal.
Experiment [11] in a line: compound effects on lung adenocarcinoma cell viability – A549, calcein-AM fluorescence, 48 h, basal, profiling panel (AID 1162). Also: test concentration not given here. To be noted: higher = more signal.
Experiment [12] in a line: compound effects on differentiated 3T3-L1 adipocyte viability – cell-based, 3T3-L1 adipocytes, calcein-AM fluorescence, 48 h, basal, profiling panel (AID 1163). Also: test concentration not given here. The following applies: 3T3-L1 adipocytes viability, higher = more signal.
A short description of experiment [13]: compound effects on hepatocellular carcinoma cell viability – HepG2, calcein-AM fluorescence, 48 h, basal, profiling panel (AID 1164). Also: test concentration not given here. The following applies: higher = more signal.
Experiment [14] can be described thus: compound effects on multiple myeloma cell viability – MM1S, calcein-AM fluorescence, 48 h, basal, profiling panel (AID 1165).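 Also: viability of MM1S multiple myeloma cells under basal unstimulated conditions; test concentration not given here.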 To be noted: higher = more signal.
Experiment [15] can be described thus: calcein-AM signal in unstimulated myeloma cells – cell-based, calcein-AM fluorescence, 48 h, PK04 Diversity Set, profiling panel (AID 1166).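 Also: cells grown under basal conditions without added stimulus; test concentration not given here.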 To be noted: RPMI8226 myeloma viability, higher = more signal.
Experiment [16] can be described thus: JC-1 mitochondrial signal, unstimulated HepG2 cells – cell-based, JC-1 fluorescence, 24 h, 100 nL compound, profiling panel (AID 1167). Also: test concentration not given here. The following applies: HepG2 mitochondrial potential, higher = more signal.
Experiment [17] can be described thus: JC-1 mitochondrial signal, unstimulated adipocytes – cell-based, JC-1 fluorescence, 3T3-L1 adipocytes, 24 h, 100 nL compound, profiling panel (AID 1168). Also: test concentration not given here. The following applies: JC-1 mitochondrial fluorescence, higher = more signal, called active from +8 up or from −8 down.
Experiment [18] is described as follows: JC-1 mitochondrial signal, unstimulated myeloma cells – cell-based, JC-1 fluorescence, RPMI8226, 24 h, 100 nL compound, profiling panel (AID 1169). Also: test concentration not given here. To be noted: JC-1 mitochondrial potential fluorescence, higher = more signal.
Experiment [19] in a line: JC-1 mitochondrial signal, unstimulated MM1S myeloma – cell-based, JC-1 fluorescence, 24 h, 100 nL compound, profiling panel (AID 1170). Also: test concentration not given here. The following applies: MM1S mitochondrial potential, higher = more signal.
A short description of experiment [20]: resazurin metabolic signal in A549 cells – cell-based, resazurin fluorescence, 24 h, PK04 Diversity Set, profiling panel (AID 1171). Also: test concentration not given here. The following applies: A549 viability, higher = more signal, called active from +8 up or from −8 down. A general note: The colour change of resazurin is a common sign of viable cells or microbes.

Activity calls are given as the source filed them.

Sequence of NADPH oxidase 2 (Homo sapiens) (P04839 whole entry, looked up): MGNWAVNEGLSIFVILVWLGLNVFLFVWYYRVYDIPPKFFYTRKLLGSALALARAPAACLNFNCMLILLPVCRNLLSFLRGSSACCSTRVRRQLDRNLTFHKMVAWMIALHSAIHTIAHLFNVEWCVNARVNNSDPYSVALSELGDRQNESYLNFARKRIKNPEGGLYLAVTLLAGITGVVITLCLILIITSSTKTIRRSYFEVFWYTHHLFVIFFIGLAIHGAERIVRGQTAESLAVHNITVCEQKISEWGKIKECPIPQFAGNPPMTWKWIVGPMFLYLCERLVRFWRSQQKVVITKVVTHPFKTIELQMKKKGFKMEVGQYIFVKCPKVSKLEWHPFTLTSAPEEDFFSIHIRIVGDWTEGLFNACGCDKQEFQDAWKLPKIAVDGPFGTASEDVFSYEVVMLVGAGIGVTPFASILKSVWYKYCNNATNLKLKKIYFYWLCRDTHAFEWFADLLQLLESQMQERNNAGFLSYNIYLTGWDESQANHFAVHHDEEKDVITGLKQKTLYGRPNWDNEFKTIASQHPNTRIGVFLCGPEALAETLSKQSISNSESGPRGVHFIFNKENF
Sequence of NADPH oxidase 5 (Homo sapiens) (Q96PH1 whole entry, looked up): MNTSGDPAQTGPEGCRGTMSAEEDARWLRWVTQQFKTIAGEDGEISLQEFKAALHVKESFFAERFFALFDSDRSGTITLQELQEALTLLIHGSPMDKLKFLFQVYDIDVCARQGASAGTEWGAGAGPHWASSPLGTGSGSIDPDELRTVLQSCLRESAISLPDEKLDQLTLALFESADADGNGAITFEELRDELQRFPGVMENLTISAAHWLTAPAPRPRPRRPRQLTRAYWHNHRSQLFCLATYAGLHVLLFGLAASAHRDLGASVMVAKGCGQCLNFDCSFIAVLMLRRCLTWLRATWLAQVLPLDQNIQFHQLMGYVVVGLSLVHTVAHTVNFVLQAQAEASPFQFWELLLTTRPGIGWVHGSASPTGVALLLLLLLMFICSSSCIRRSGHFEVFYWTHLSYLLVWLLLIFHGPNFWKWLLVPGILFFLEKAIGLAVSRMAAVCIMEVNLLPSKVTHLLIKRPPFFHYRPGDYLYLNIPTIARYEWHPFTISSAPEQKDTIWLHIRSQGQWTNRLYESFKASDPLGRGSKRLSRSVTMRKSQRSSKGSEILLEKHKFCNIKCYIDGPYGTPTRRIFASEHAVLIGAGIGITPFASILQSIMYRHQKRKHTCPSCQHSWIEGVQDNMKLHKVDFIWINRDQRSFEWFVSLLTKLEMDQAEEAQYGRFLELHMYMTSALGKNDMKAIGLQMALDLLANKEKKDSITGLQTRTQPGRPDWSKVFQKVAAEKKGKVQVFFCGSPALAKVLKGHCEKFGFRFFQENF
Sequence of NADPH oxidase 4 (Homo sapiens) (Q9NPH5 whole entry, looked up): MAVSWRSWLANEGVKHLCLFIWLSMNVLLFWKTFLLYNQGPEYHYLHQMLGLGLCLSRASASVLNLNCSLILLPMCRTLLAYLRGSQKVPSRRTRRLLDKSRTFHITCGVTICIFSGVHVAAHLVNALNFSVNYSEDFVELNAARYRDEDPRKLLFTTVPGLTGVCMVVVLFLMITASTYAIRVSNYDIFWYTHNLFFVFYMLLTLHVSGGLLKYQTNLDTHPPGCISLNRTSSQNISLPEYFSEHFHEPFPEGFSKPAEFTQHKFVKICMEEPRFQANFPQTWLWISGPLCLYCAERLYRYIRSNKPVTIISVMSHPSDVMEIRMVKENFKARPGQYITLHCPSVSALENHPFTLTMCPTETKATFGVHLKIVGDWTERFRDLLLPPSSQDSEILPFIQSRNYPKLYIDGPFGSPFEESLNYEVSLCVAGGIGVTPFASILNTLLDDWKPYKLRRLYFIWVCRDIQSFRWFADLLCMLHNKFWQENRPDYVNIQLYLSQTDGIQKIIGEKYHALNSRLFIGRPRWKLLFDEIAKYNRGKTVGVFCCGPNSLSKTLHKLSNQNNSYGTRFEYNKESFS

As for `COCCOC(=O)N1C(=O)[C@@]2(c3cc(C#CCNC(N)=O)ccc31)[C@H](C(=O)N1CCN(c3ncccn3)CC1)[C@H]1C(=O)O[C@H](c3ccccc3)[C@H](c3ccccc3)N1[C@@H]2c1ccc(OCCO)cc1`, the z-score in [1] is -0.492 (inactive); in experiment [3] it was 6.11 (inactive); in experiment [4] it was 1.93 (inactive); in experiment [5] it was 1.26 (inactive); in [6], 0.778 (inactive); in experiment [7], -0.319. The z-score in experiment [8] was 1.64 (inactive); in [9] it was 0.971 (inactive); in experiment [10], -0.121; in [11], 0.572; in [12], 0.148; in [13], 0.548. Further, the z-score was 0.63 in experiment [14]; 0.287 in [15]; -2.07 in experiment [16]; 1.6 (inactive) in experiment [17]; -0.863 in [18]; -1.51 in [19]. Further, the z-score in experiment [20] is -0.465 (inactive). In experiment [2], this compound came in with a composite z-score of 0.267.
`COc1cc2c(cc1OC)CN(C(=O)[C@@H]1[C@H]3C(=O)O[C@H](c4ccccc4)[C@H](c4ccccc4)N3[C@H](c3ccc(O)cc3)[C@@]13C(=O)Nc1ccccc13)CC2`: the z-score in experiment [1] was 2.38 (inactive); in experiment [3], 1.32 (inactive); in experiment [4], 0.216 (inactive); in [5], -0.287 (inactive); in [6], -1.28 (inactive); in experiment [7], 2.99. Moreover, the z-score is 0.00476 (inactive) in experiment [8]; -0.339 (inactive) in experiment [9]; -0.19 in experiment [10]; 1.62 in experiment [11]; 1.45 in experiment [12]; 1.01 in [13]. The z-score in experiment [14] was 0.0197; in experiment [15], -1.62; in experiment [16], -0.574; in experiment [17] it was 0.382 (inactive); in [18], -1.08; in [19], -0.404. In experiment [20], the z-score is 1.6 (inactive). In experiment [2], this compound had a composite z-score of 0.154.
As for `COCCOC(=O)N1C(=O)[C@@]2(c3cc(C#CCC(C(=O)OC)C(=O)OC)ccc31)[C@H](C(=O)Nc1nc3ccccc3s1)[C@H]1C(=O)O[C@H](c3ccccc3)[C@H](c3ccccc3)N1[C@@H]2c1ccccc1OCCO`, the z-score in experiment [1] was 0.275 (inactive); in experiment [3], 11.2 (active); in experiment [4] it was 2.85 (inactive); in [5] it was 0.599 (inactive); in experiment [6], 2.31 (inactive); in experiment [7] it was 0.0413. Further, the z-score was 0.652 (inactive) in [8]; 0.671 (inactive) in experiment [9]; 0.234 in [10]; 1.84 in experiment [11]; 0.6 in [12]; 1.31 in experiment [13]. Also, the z-score is -0.139 in experiment [14]; 0.199 in experiment [15]; -2.23 in [16]; 0.803 (inactive) in [17]; -0.859 in experiment [18]; -1.19 in [19]. Also, the z-score in experiment [20] is -0.454 (inactive). Besides, the composite z-score in experiment [2] was 0.212.
On to `C[C@H]1C2[C@H](Cc3ccccc3)NC(=O)[C@]23C(=O)N[C@H](Cc2ccccc2)C(=O)N2CCC[C@H]2C(=O)NC/C=C\C/C=C/C3[C@@H]2O[C@]12C` (stereo not given in full), for which the z-score in experiment [1] is 0.637 (inactive); in experiment [3], 1.4 (inactive); in experiment [4] it was -1.49 (inactive); in experiment [5], -1.3 (inactive); in experiment [6], -2.52 (inactive); in experiment [7], 0.477. Also, the z-score in [8] is 0.977 (inactive); in experiment [9], 1.14 (inactive); in experiment [10], 1.73; in experiment [11], 1.4; in experiment [12], 0.993; in [13], 0.445. The z-score in experiment [14] was 0.0625; in [15], -0.0608; in [16], 0.725; in [17], 0.736 (inactive); in [18], -0.243; in [19], -0.634. Besides, the z-score in experiment [20] was 0.559 (inactive). In [2], this compound registered a composite z-score of -0.026.

The values above are taken from PubChem BioAssay.
